# Unmarked numbers belong to inactive results.
# Tested on: Vero E6 infected with SARS-CoV-2
# Assay: inhibition of SARS-CoV-2 cytopathic effect; higher = more antiviral protection, active = above 15
# Conditions: 48 h
SMILES,inhibition of SARS-CoV-2 cytopathic effect (1 nM),inhibition of SARS-CoV-2 cytopathic effect (8.33 nM),inhibition of SARS-CoV-2 cytopathic effect (100 nM),inhibition of SARS-CoV-2 cytopathic effect (833.33 nM),inhibition of SARS-CoV-2 cytopathic effect (10000 nM)
CNC(=O)c1c(I)c(NC(C)=O)c(I)c(C(=O)O)c1I [iothalamic-acid-d3],-5.17%,-2.14%,-1.59%,0.31%,-1.65%
Cn1nc(-c2ccc(C(F)(F)F)cc2)nc2c(=O)n(C)c(=O)nc1-2 [walrycin-B],-1.05%,-0.74%,1.15%,12.5%,-12.8%
Cn1cc(-c2ccc3ncc(Cc4ccc5ncccc5c4)n3n2)cn1,-4.59%,-2.71%,-1.81%,2.47%,3.49%
CC(=O)NC[C@H]1CN(c2ccc(N3CCN(C(=O)CO)CC3)c(F)c2)C(=O)O1 [eperezolid],-1.15%,-0.41%,-0.04%,0.64%,0.19%
CC[C@@H](C)c1ccc(NC(=O)Cn2cnc3c2c(=O)n(C)c(=O)n3C)cc1 (racemic),-0.15%,0.22%,-1.39%,-1.04%,3.52%
COC1=C(OC)C(=O)C(CCCCCCCCCCO)=C(C)C1=O [idebenone],-0.23%,-3.04%,-0.1%,0.64%,0.26%
CC(=O)N(O)[C@@H]1c2cc(C#N)ccc2OC(C)(C)[C@H]1O,-2.54%,0.31%,1.05%,0.36%,3.02%
COC(=O)c1ccc2c(c1)nc(NC(=O)c1ccccc1)n2CCCc1ccccc1,-0.52%,-1.27%,-1.28%,-5.07%,-1.86%
COc1ccc(CCc2nc3cc(-c4c(C)noc4C)ccc3n2C[C@H](C)N2CCOCC2)cc1Cl,0.67%,1.61%,0.26%,-1.13%,5.31%
O=C(Cc1ccc(-c2ccc(OCCN3CCOCC3)cc2)cn1)NCc1ccccc1,-1.67%,0.24%,-3.29%,-1.51%,-1.44%
Cc1ccc(OC[C@@H](O)[C@H](C)NC(C)C)c2c1CCC2 (racemic),-1.05%,-1.6%,-1.43%,-0.36%,-1.51%
C[C@H](CS)C(=O)N1CCC[C@H]1C(=O)O [captopril],-1.79%,0.97%,-2.39%,-1.5%,-0.97%
NC(=O)OCCCc1ccccc1 [phenprobamate],0.89%,0.93%,-0.42%,-2.45%,-2.7%
Cc1sc(N)c(C(=O)c2cccc(C(F)(F)F)c2)c1C,1.09%,-1.79%,-3.31%,-3.27%,-2.62%
Clc1ccccc1CNC[C@H]1CC[C@H](CNCc2ccccc2Cl)CC1,-1.74%,-2.28%,-1.13%,-3.17%,16.4% (active)
OCCOCCN1CCN(C(c2ccccc2)c2ccc(Cl)cc2)CC1 (stereo not given) [hydroxyzine],1.41%,0.93%,1.56%,-1.88%,-4.3%
CNC(=O)c1cccc(NC(=O)N2CCC(Oc3ccccc3Cl)CC2)c1,0.48%,-3.23%,-1.17%,-2.36%,-3.23%
CCCCCCCCNC(C)C(O)c1ccc(SC(C)C)cc1 (stereo not given) [suloctidil],0.05%,-0.56%,-0.38%,0.21%,-0.41%
C[C@H]1COc2c(C3(N)CC3)c(F)cc3c(=O)c(C(=O)O)cn1c23 [pazufloxacin],-5.2%,-1.82%,2.15%,0.57%,-3.15%
CCCC(C)C1(CC)C(=O)NC(=O)NC1=O (stereo not given) [pentobarbital],2.05%,2%,1.92%,-1.44%,-1.04%
OCc1c[nH]c2ccccc12 [indole-3-carbinol],-1.46%,0.47%,-3.76%,-0.69%,-14.3%

SMILES,inhibition of SARS-CoV-2 cytopathic effect (1 nM),inhibition of SARS-CoV-2 cytopathic effect (8.33 nM),inhibition of SARS-CoV-2 cytopathic effect (100 nM),inhibition of SARS-CoV-2 cytopathic effect (833.33 nM),inhibition of SARS-CoV-2 cytopathic effect (10000 nM)
COC(=O)CC[C@@H]1N=C(c2ccccn2)c2cc(Br)ccc2-n2c(C)cnc21 [remimazolam],0.83%,1.12%,2.32%,0.51%,-1.57%
CCOC(=O)c1ccc(O)cc1 [ethyl-paraben],0.82%,3.38%,-1.2%,0.24%,-1.28%
COc1cc(OC)c(C(=O)CCCN2CCCC2)c(OC)c1 [buflomedil],1.62%,0.64%,4.02%,3.26%,1.28%
CN(C)C(=O)Oc1cc(OC(=O)N(C)C)cc(C(O)CNC(C)(C)C)c1 (stereo not given) [bambuterol],-2.95%,-0.79%,-1.68%,-1.56%,-1.86%
CC(=O)N[C@@H](CC(C)C)C(=O)O [acetyl-l-leucine],1.37%,-0.18%,-0.14%,-1.79%,-0.49%
C/C=C1\NC(=O)[C@H]2CSSCC/C=C/[C@H](CC(=O)N[C@H](C(C)C)C(=O)N2)OC(=O)[C@H](C(C)C)NC1=O [romidepsin],-1.04%,0.79%,-0.75%,-16.6%,-18%
CC(C)(O)C(=O)Nc1ccc([N+](=O)[O-])c(C(F)(F)F)c1 [2-hydroxyflutamide],0.48%,0.38%,-0.65%,-2.57%,-4.93%
CC(=O)Nc1cccc(Nc2ncnc(N3CCC(OCc4ccc(OC(F)(F)F)cc4)CC3)n2)c1C,0.94%,-3.45%,-5.16%,-2.26%,1.6%
Cc1cnc(-c2ccccc2C(C)C)nc1NCc1ccc(-n2ccnn2)cc1,-3.33%,-2.94%,-0.44%,0.3%,1.03%
CCOc1ccc(Nc2nc(-c3c(C)nc4ccccn34)cs2)cc1,-1.73%,-0.39%,-1.68%,2.2%,1.71%
C[C@]12C=CC(=O)N[C@@H]1CC[C@@H]1[C@@H]2CC[C@]2(C)[C@@H](C(=O)Nc3cc(C(F)(F)F)ccc3C(F)(F)F)CC[C@@H]12 [dutasteride],-4.2%,-3.31%,1.66%,-2.35%,-7.18%
CC1(C)Oc2ccc(C#N)cc2[C@@H](N2CCCC2=O)[C@@H]1O [levcromakalim],0.65%,1.1%,0.31%,1.22%,2.06%
CC(C)=CCC[C@](C)(O)[C@@H]1CC=C(C)CC1 [levomenol],0.81%,4.97%,5.57%,3.97%,0.76%
O=C1NC(=O)c2cc(Nc3ccc(F)cc3)c(Nc3ccc(F)cc3)cc21,1.21%,-0.56%,-1.81%,0.4%,10.3%
CCCc1nc(C(C)(C)O)c(C(=O)OCc2oc(=O)oc2C)n1Cc1ccc(-c2ccccc2-c2nnn[nH]2)cc1 [olmesartan-medoxomil],-1.27%,0.1%,-1.32%,1.87%,0.55%
COc1ccc(CN(CCN(C)C)c2ccccn2)cc1 [mepyramine],-3.35%,-2.48%,-1.11%,2.27%,1.04%
O=C(O)c1ccc(CN2CCC(CN[C@@H]3C[C@H]3c3ccccc3)CC2)cc1,0.72%,1.52%,1.24%,3.6%,2.94%
COCCN1CCC(C(=O)NO)(S(=O)(=O)c2ccc(Oc3ccc(OC(F)(F)F)cc3)cc2)CC1,3.42%,2.45%,2.99%,3.32%,1.34%
COc1ccc(C2CNC(=O)NC2)cc1O[C@H]1C[C@@H]2CC[C@H]1C2 [atizoram],-0.64%,1.37%,-0.71%,-0.02%,-1.24%
C[C@H](C[C@H](N)C(=O)O)C(=O)O,-1.19%,-0.93%,-1.73%,-0.6%,-0.35%

# Reference: the supplement of paper PMC13380429
